From PubChem BioAssay
BAZ2B inh: inhibitors of human BAZ2B bromodomain | AlphaScreen BAZ2B-H3K14Ac peptide displacement | 4.4% of 360,000 active | AID 504333 | Q9UIF8 | Potency, µM (highest dose often 114 µM), actives largely listed as inhibitors; also: nearly all actives have a fitted effect of over 60% in size
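AlphaScreen displacement: compounds (up to 110uM) incubated 30 min at room temperature with a preformed 50 nM BAZ2B/50 nM biotinylated H3K14Ac peptide complex in PBS pH 7.4 with Tween-20. Donor and acceptor beads at 10 ug/mL final added, 20 min light-protected before reading.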
JMJD2A Tudor inh: JMJD2A Tudor domain (human) inhibition. O75164. AlphaScreen JMJD2A-Tudor / H3K4me3 peptide binding. Potency, µM (doses to about 114 µM), most hits filed as inhibitors. 4.4% of 390,000 active. AID 504339; also: nearly all actives have a fitted effect of over 50% in size
G9a block: blocks human histone lysine methyltransferase G9a. Potency, µM (doses to about 102 µM), most hits filed as inhibitors. G9a H3K9 monomethylation, AlphaScreen, 2 h. AID 504332. 8.8% of 350,000 active. Q96KQ7; also: nearly all actives have a fitted effect of over 75% in size
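Step 1: enzyme (final 20 nM) with compound, 15 min RT. Step 2: substrate peptide 500 nM and SAM 20 uM, 2 h RT. Step 3: anti-H3K9me1 antibody and AlphaScreen beads, 10 min, then plate read.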
Sfp PPTase inh: blocks B. subtilis Sfp PPTase activity; Biochemical Sfp PPTase activity, qHTS; Potency, µM, hits mostly inhibitors; 3.5% of 310,000 active; AID 1490;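 also: the enzyme is Sfp with the accession as filed and its product quenches rhodamine fluorescence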
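Buffer: 50 mM Hepes-Na pH 7.6, 10 mM MgCl2, 0.01% Nonidet P-40, 0.01% BSA. Enzyme 15 nM, pre-exposed to compound 15 min; substrates then added and fluorescence change tracked over 30 min.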
HP1b binding inh: blocks HP1-beta chromodomain binding to methylated histone tails. P83916. AlphaScreen HP1-beta / biotin-H3K9me3 peptide binding. Potency, µM (series often up to 114 µM), usual class: inhibitors. 0.56% of 390,000 active; also: nearly all actives have a fitted effect of over 70% in size
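HP1-beta protein (50 nM final) preincubated 30 min at room temperature with biotinylated H3(1-18)K9me3 peptide (50 nM) in PBS pH 7.4, 0.01% Tween-20, then compound added for 30 min. AlphaScreen streptavidin donor/nickel chelate acceptor beads (10 ug/mL final), 30 min dark, luminescence read.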
L3MBTL1 inh: blocks human L3MBTL1 | Q9Y468 | AlphaScreen L3MBTL1–H3K9me1 peptide binding | Potency, µM (titrated, usually from 57.1 µM), most hits filed as inhibitors | 0.66% of 230,000 active | AID 485360; also: nearly all actives have a fitted effect of over 60% in size
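Read-out is AlphaScreen signal from streptavidin donor and nickel chelate acceptor beads (10 ug/mL final each) bridging L3MBTL1 (50 nM) and biotinylated K9-monomethylated H3(1-15) peptide (75 nM), after 30 min compound exposure at room temperature.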
A number is an active result; n = inactive; u = inconclusive; x = not tested or not shown; ! = not confirmed by another sample; [ ] = dose if it differs, or a comment. Hits are enriched below; roughly 12% of the tested compounds scored in any of these assays. Calls follow the shape of the dose curve; as a rule, active = well fitted curve in the direction sought with a large enough effect; inconclusive = small, poorly fitted or top-dose-only effect, or another doubt; inactive = no such curve, though single readings can be large; an effect the other way counts as inactive or inconclusive.

SMILES	BAZ2B inh	JMJD2A Tudor inh	G9a block	Sfp PPTase inh	HP1b binding inh	L3MBTL1 inh
Cc1nn(-c2ccccc2)c(OC(=O)c2cccs2)c1S(=O)(=O)c1ccc([N+](=O)[O-])cc1	79µM	u	u	n	n	x
Nc1ncnc2c1nc(Br)n2[C@@H]1O[C@H]2COP(=O)(O)O[C@@H]2[C@@H]1O	x	x	n	n	x	x
O=[N+]([O-])c1cc(Cl)cc(/C=N/Nc2nc3ccccc3s2)c1O	6.3µM	n[11.4 µM]	x	n	u	n
CNC(=S)NCCc1cc2c(OC)ccc(OC)c2[nH]c1=O	x	18µM	u	n	n	x
N[C@]1(C(=O)O)CCc2cc(C(=O)O)ccc21	x	x	x	n	x	x
CCOC(=O)c1[nH]c(C)c(/C(O)=C2\C(=O)C(=O)N(CCN3CCOCC3)C2c2ccco2)c1C (stereo unspecified)	u	n	39.8µM	n	n	n
CCc1nnc(N/N=C/c2ccccc2F)n1N	u	n	u	50µM	n	x
CC(=O)N1CCn2c3c(c(=O)c4cc(C)ccc42)CCC31 (stereo unspecified)	n	n	u	n	n	x
CC(CC(=O)N(CCC1=CCCCC1)c1c(N)n(Cc2ccccc2)c(=O)[nH]c1=O)c1ccccc1 (stereo unspecified)	n	n	u	x	n	n
COc1cccc(OC)c1C(=O)NC(=O)Oc1c(F)cccc1F	n	n	n[12.7 µM]	n	n	x
O=CNc1ccccc1	n	n	n[0.501 µM]	x	n	n
Nc1ccc(N=Nc2ccccc2)c(N)n1	u	n	11.2µM	n	n	n
COC(=O)[C@@H](NC(=O)/C=C/c1ccc(OC)cc1)C(C)C	n	n	n	n	n	x
O=c1[nH]c2ccc(NS(=O)(=O)c3ccc4ccccc4c3)cc2[nH]1	n	n	50.1µM	n	n	n
O=C(NCc1ccc(N2CCCC2=O)cc1)c1cc(COc2c(F)cccc2F)on1	n	n	x	n	n	x
Cc1cccn2c(=O)nc(SCC(=O)NCc3ccc4c(c3)OCO4)nc12	n	n	u	x	n	n
COc1ccccc1N1CCN(/N=C\c2ccccc2)CC1	u	n	n[0.501 µM]	n	n	n[2.29 µM]
O=C(Nc1ccc(Br)cc1)c1cnc[nH]1	n	n	n	n	n	x
COc1ccccc1NC(=O)Cn1c(=O)n(Cc2ccccc2)c(=O)c2sc3ccccc3c21	n	n	n	x	n	x
CSCC[C@H](NC(=O)N1CCn2c1nc1ccccc12)C(=O)NCc1ccccc1	u	u	45µM	n	n	x
CC1CN(c2ccc(NC(=S)Nc3ccc(N4CC(C)OC(C)C4)cc3)cc2)CC(C)O1 (stereo unspecified)	n	n	45µM	n	n	x
CSc1ccc(C2c3[nH]c4ccccc4c3CCN2C(=O)c2ccnn2C)cc1 (stereo unspecified)	u	u	39.8µM	n	n	n
Oc1ccccc1/C=N/n1c(-c2ccccc2)n[nH]c1=S	u	25µM	1.6µM	u	n	x
COc1ccc(-c2nc3c4ccccc4n(CC(=O)N4CCN(c5ccc(F)cc5)CC4)c(=O)n3n2)cc1	n	n	n	x	n	x
CCOC(=O)CCCNC(=O)N1CCc2nc(COc3ccccc3)c3c(c2C1)CO[C@@H](C)C3	x	x	x	n	x	x
SMILES	BAZ2B inh	JMJD2A Tudor inh	G9a block	Sfp PPTase inh	HP1b binding inh	L3MBTL1 inh
CCc1cccc(NC(=O)c2ccc3c(=O)n4nc(Nc5ccccc5OC)sc4nc3c2)c1	n	n	n	x	n	x
COC(=O)N1[C@H]2CC[C@@]3(C)C=C(C)O[C@]1(C)C3c1ccccc12	x	x	x	n	x	x
CC[n+]1c(/C=C/c2cc([N+](=O)[O-])ccc2O)ccc2ccccc21	u	u	x	n	n	n
CCC1=C/C(=C/c2sc3ccccc3[n+]2CC)CC(C)(C)C1	45µM	13µM	5µM	35µM	n	x
Cc1nc(NC(C)C)c2cnn(CCc3ccccc3)c2n1	n	n	n	n	n	x
CC(=O)C1=C(C)NC2=C(C(=O)c3ccccc32)C1c1ccccc1 (stereo unspecified)	u	u	u	n	u	x
COc1ccc(OC)c(C(=O)NC2CC(C)(C)Cc3c2cnn3-c2ccccc2)c1 (stereo unspecified)	71µM	n	n	n	n	x
CC(C)(C)C1CCc2c(sc(NC(=O)CCC(=O)O)c2C(=O)Nc2ccccc2C(F)(F)F)C1 (stereo unspecified)	50.1µM	56.2µM	u	x	n	x
COc1cccc(C(=O)CSc2nnnn2C)c1	n	n	u	50µM	n	n
S=c1[nH]nc(-c2cccnc2)n1/N=C/C=C/c1ccccc1	n	7.1µM	1.8µM	n	n	n
CCOC(=O)c1c2c3c(c(Cl)ccc3[nH]c1=O)C(=O)c1ccccc1-2	32µM	n	u	n	n	n
COc1ccc(/C=N/n2c(-c3n[nH]c4c3CCC4)n[nH]c2=S)cc1OC	n	1.4µM	u	n	n	n
COc1cc(C(=O)Nc2nnc(C(C)(C)C)s2)c([N+](=O)[O-])cc1OC	n	n	10µM	n	u	n
O=C(Cn1cc(S(=O)(=O)Cc2ccccc2)c2ccccc21)N1CCOCC1	n	n	x	n	n	x
CC1(C)NC(=O)N(CCCOc2ccccc2Br)C1=O	n	n	n	n	n	x
O=C(c1ccc(NS(=O)(=O)c2ccc(F)cc2)cc1)N1CCCCC1	n	n	44.7µM	x	n	n
COc1cc2nc(N(C)CCCNC(=O)C3CCCO3)nc(N)c2cc1OC (stereo unspecified)	n	x	11µM!	n	x	x
COCC(=O)Nc1nc(-c2ccc(-c3ccccc3)cc2)cs1	n	n	u	n	n	n
c1ccc2c(OCCCN3CCCCCC3)cccc2c1	56.2µM	22.4µM	x	n	u	n
COc1ccc(OC)c(NC(=O)N2CCCC(C(=O)c3ccccc3OC)C2)c1 (stereo unspecified)	u	n	u	n	n	n
Cc1ccc(S(=O)(=O)/N=C(\N)c2ccc(Cl)cc2)cc1	n	n	n	n	n	x
NS(=O)(=O)c1ccc(CCN2C(=O)CCC2=O)cc1	n	n	n	n	n	x
CC(C)c1ccc(SCc2noc(C(=O)NCC3CCCO3)c2C(=O)O)cc1 (stereo unspecified)	n	n	n[0.501 µM]	100µM	n	n
CC(C)(C)c1ccc(S(=O)(=O)NCC(=O)Nc2sc3c(c2C(N)=O)CCCC3)cc1	n	n[11.4 µM]	50.1µM	n	n	x
CCc1cc2c(=O)c(-c3nc4ccccc4[nH]3)coc2c(CN2CCCCC2C)c1O (stereo unspecified)	n	n	x	n	n	n
CCCCNCCCOc1ccc(C)cc1Br	56.2µM	20µM	50.1µM	n	u	n
O=C(CCc1ccccc1)NNC(=S)NC(=O)c1ccccc1	n	28µM	4.5µM	u	n	n
